In PubChem BioAssay (NCI):
About 83,000 compounds went through this panel and 20% of them were active in at least one assay; those are over-represented in the sample as a whole.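 Assay: single dose, 48 h. Readout: percent growth (0 = no net growth; negative = cell death). Active: <10.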 A number with no mark means an inactive call. Calls of active or inactive are those of the source.

Key:
Assay in all cases: NCI-60 one-dose screen, 48 h (100 = growth as untreated, 0 = no growth, -100 = all killed)
Conditions in all cases: 10 µM unless noted
DU-145 prostate = test system: DU-145 prostate
K-562 leukemia = test system: K-562 leukemia
MALME-3M melanoma = test system: MALME-3M melanoma
MDA-MB-231 breast = test system: MDA-MB-231 breast
RXF 393 renal = test system: RXF 393 renal
SF-268 CNS = test system: SF-268 CNS
SF-295 CNS = test system: SF-295 CNS
SF-539 CNS = test system: SF-539 CNS
UACC-257 melanoma = test system: UACC-257 melanoma
M14 melanoma = test system: M14 melanoma

SMILES	growth (DU-145 prostate)	growth (K-562 leukemia)	growth (MALME-3M melanoma)	growth (MDA-MB-231 breast)	growth (RXF 393 renal)	growth (SF-268 CNS)	growth (SF-295 CNS)	growth (SF-539 CNS)	growth (UACC-257 melanoma)	growth (M14 melanoma)
COc1ccc(C(=O)/C=C/c2ccc(Cl)cc2)cc1S(=O)(=O)Nc1c(N)nc(SC)[nH]c1=O	88.3%	3.84% (active)	90.1%	68.2%	92%	45.3%	90.1%	-5.49% (active)	90.9%	74.7%
COc1ccc2c(c1)c(/C(O)=C1\COC(=O)C1=O)cn2Cc1ccc(F)cc1	139%	86.6%	106%	94.1%	104%	103%	93.3%	102%	95.8%	116%
O=S(=O)(NCCNc1nccc(-c2c(-c3cccc(O)c3)nc3occn23)n1)c1ccc(Br)cc1	44.8%	17.2%	15%	34.7%	28.8%	40.8%	78.3%	48.7%	20.8%	17.8%
Nc1ncnc2c1N=C(c1ccc3c(c1)OCO3)CC(c1cccc(Nc3ccnc4cc(C(F)(F)F)ccc34)c1)N2 (stereo not given)	87.3%	21%	84.3%	88.4%	80.5%	83.6%	87.6%	98.9%	74.9%	94.2%
COC(=O)c1ccc(NC(=O)Nc2ccc(C(=O)OC)cc2)cc1	121%	90.6%	123%	94.1%	112%	115%	121%	112%	104%	103%
O=C(CN1CCCCCC1)Nc1nc2ccc(NCc3ccc(Cl)cc3)cc2s1	101%	87.9%	98.1%	97.3%	99.2%	99.9%	95.9%	94.8%	100%	99.3%
[2H]C([2H])([2H])Oc1ccc(F)cc1/C=C/C(=O)/C=C(O)/C=C/c1cc(F)ccc1OC([2H])([2H])[2H]	95.3%	84%	104%	108%	103%	89.8%	103%	107%	89.6%	85.1%
C=C(C)[C@@H]1CC[C@]2(C(=O)N3CCN(C)CC3)CC[C@]3(C)[C@H](CC[C@@H]4[C@@]5(C)CC[C@H](OC(=O)c6ccccc6C(=O)O)C(C)(C)[C@@H]5CC[C@]43C)[C@@H]12	104%	102%	97.4%	96.9%	111%	92.8%	104%	97.6%	107%	99.3%
O=C(Nc1ccccc1O)c1ccc(CNC(=O)c2ccsc2Nc2ccnc(C(F)(F)F)c2)cc1	30.6%	9.19% (active)	9.89% (active)	39.1%	0.801% (active)	40.2%	2.43% (active)	42.4%	6.92% (active)	45.2%
COc1cc(OC)c(/C=C/C(=O)c2c(O)cc(OC)c(C3CCN(C)CC3)c2OC)c(OC)c1	-36.2% (active)	9.67% (active)	-92.2% (active)	-68.1% (active)	-75.1% (active)	-70.9% (active)	-79.9% (active)	-91.4% (active)	-81.7% (active)	-92.7% (active)
Cc1cccc(N2CCC(=O)NC2=S)c1	116%	112%	95.9%	89.9%	115%	99.4%	103%	96.7%	105%	97.3%
C=C1C(=O)O[C@H]2[C@H]1CC/C(CNC(=O)c1c[nH]c3ccc(F)cc13)=C\CC[C@@]1(C)O[C@@H]21	-58.5% (active)	-19.3% (active)	-2.58% (active)	11.7%	-84.9% (active)	42.8%	67.7%	-42.6% (active)	-68.4% (active)	-26.1% (active)
COC(=O)/C=C1/SC(=Nc2ccc([N+](=O)[O-])cc2)N(CCc2c[nH]c3ccc(O)cc23)C1=O	57.3%	52.5%	68.6%	61.1%	27.3%	43.7%	59.5%	66.2%	55.8%	46%
c1ccc(CCNc2c3ccccc3nc3ccccc23)cc1	37.9%	25%	57.1%	43.3%	35.3%	66.5%	34.9%	28.1%	55.2%	42.7%
CN(C)CCCC1(c2ccc(F)cc2)OCc2cc(-c3ccc4cc[nH]c4c3)ccc21 (stereo not given)	35.7%	-20.1% (active)	11%	16%	45.8%	54%	74.5%	67.8%	79.1%	-56.8% (active)
N#C/C(=C\c1cn(Cc2ccccc2)c2ccccc12)C(=O)Nc1ncc(Cc2ccccc2Cl)s1	24.3%	26.2%	-7.28% (active)	19.8%	40.8%	64.1%	8.89% (active)	13.5%	-38.2% (active)	38.9%
COc1cc(-c2nc3c(ncc4ccc(=O)n(-c5ccccc5)c43)s2)cc(OC)c1OC	80.2%	90.5%	65.4%	64.1%	48.2%	69.1%	90.4%	57.4%	101%	87.6%
NC(=O)c1c(NC(=O)c2cccs2)sc2c1CCC(=O)C2	80.3%	10.3%	67%	26.1%	46.4%	30.3%	86.9%	-3.38% (active)	63.7%	26.1%
CCN1C2CCC1/C(=C\c1ccc(F)cc1)C(=O)/C2=C/c1ccc(F)cc1	9.04% (active)	20.5%	55.7%	62.5%	57.9%	38.4%	36.3%	51.8%	50.8%	35.9%
CN(Cc1ccccc1)c1nc(Cl)c(C2CC(c3ccccc3)=NN2c2ccccc2)s1 (stereo not given)	102%	79.9%	90.3%	101%	101%	86.6%	101%	98.9%	93%	96.6%
C=CN(C(=O)N1CCN(c2cc3c(cc2F)c(=O)c(C(=O)O)cn3C2CC2)CC1)c1nc(-c2ccc(OC)cc2)cs1	30.9%	21.9%	42.7%	22.1%	20%	29.6%	11.8%	25.8%	26.9%	32.1%
COc1ccc(/C=C2\CN(C(=O)C(Cl)Cl)C/C(=C\c3ccc(OC)cc3)C2=O)cc1	-11.2% (active)	2.32% (active)	-33.9% (active)	3.8% (active)	-68.2% (active)	23.6%	-25.1% (active)	-40% (active)	22.8%	-39% (active)
Cc1ccc(/C=C(\C#N)n2nnc3cc(F)c(F)cc32)cc1	-3.37% (active)	4.34% (active)	33%	12%	-0.406% (active)	23.4%	36.6%	-25.5% (active)	38%	-27.7% (active)
CCNc1nc(O)c(/C=C2\C=Nc3ncccc32)s1	9.93% (active)	26.3%	-6.17% (active)	10.7%	-39.3% (active)	-5.81% (active)	4.95% (active)	-64.2% (active)	-15.9% (active)	0.692% (active)
O=C(CI)NC(=O)NC(=O)NCc1ccccc1	78.2%	-59.8% (active)	-59% (active)	11.3%	48.5%	58.5%	91.6%	27.3%	83%	6.48% (active)
COc1ccc(-c2ccc(-c3ccc(C(=N)N)nc3)s2)cc1Cl	-92.5% (active)	-29.8% (active)	74.1%	-75.1% (active)	56.8%	-62.8% (active)	-78.4% (active)	-90.6% (active)	93.5%	-40.6% (active)
C#Cc1cccc(Nc2nc(C)nc3cc(NC(=O)CCl)ccc23)c1	-95.8% (active)	0.173% (active)	-77.6% (active)	-73.1% (active)	-87.2% (active)	-67.2% (active)	-79.7% (active)	-92.8% (active)	-60.9% (active)	-27.5% (active)
